Laboratory results as given in PubChem BioAssay (NCATS).
Results filed as inconclusive are left out. Where a call stands in place of a potency, no number is given. The source made the active and inactive calls. The call rests on the fitted dose curve; in most records, active means well fitted inhibition curve with a large enough effect; inconclusive means small, poorly fitted or top-dose-only effect; inactive means flat fitted curve, though single readings scatter.
Potency means the concentration at half of the fitted maximal effect.

The compounds below were run on CP266 (assay: qHTS profiling for inhibitors of Plasmodium falciparum proliferation (AID 504749; further: nearly all actives have a fitted effect of over 60% in size)). Details: P. falciparum in erythrocytes, SYBR Green DNA, 72 h; series mostly up to 28.7 µM.
Procedure, shortened: (§1)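 Three-day growth assay of blood-stage parasites in erythrocytes (0.3% parasitemia, 2.5% hematocrit) at 37 C, 5% CO2, quantified by SYBR Green DNA staining after overnight detergent lysis.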
In the case of CC(=O)O[C@H]1CC[C@H]2[C@@H]3CCC4=CC(=O)CCC4=C3C=C[C@]12C, the Potency is reported as “inactive”.
CC[N+](C)(CC)CCOC(=O)C(O)(c1ccccc1)c1ccccc1 was tested, and the Potency was “inactive”.
O=C1C2CC=CCC2C(=O)N1SC(Cl)(Cl)Cl (configuration not stated) was tested, and the Potency was “inactive”.
With [O]=[Cd] the Potency was “inactive”.
[O]=[Cr](=[O])([OH])[O][Cr](=[O])(=[O])[OH] was tested, and the Potency was “inactive”.
ClC=C(Cl)Cl was tested, and the Potency was “inactive”.
With CCC(C)(S(=O)(=O)CC)S(=O)(=O)CC the Potency was “inactive”.
For C[CH2][Hg][S]c1ccccc1C(=O)O, the Potency was 4.26 µM (active).
For C[C@]12CCC(=O)C[C@@H]1CC[C@@H]1[C@@H]2CC[C@]2(C)[C@@H](O)CC[C@@H]12, the Potency was “inactive”.
With CNC(C)C(O)c1ccc(O)cc1 (configuration not stated) the Potency was “inactive”.
For ClCC1CO1 (configuration not stated), the Potency was “inactive”.
For CCNC(C)Cc1cccc(C(F)(F)F)c1 (configuration not stated), the Potency was “inactive”.
For CN1C2CCC1CC(OC(c1ccccc1)c1ccc(Cl)cc1)C2 (configuration not stated), the Potency was 13.5 µM (active).
With COC([CH2][Hg])CNC(=O)c1ccccc1OCC(=O)O (configuration not stated) the Potency was “inactive”.
CCON=O was tested, and the Potency was “inactive”.
In the case of Clc1ccccc1Cl, the Potency is reported as “inactive”.
In the case of CCC(N)Cc1c[nH]c2ccccc12 (configuration not stated), the Potency is reported as “inactive”.
In the case of O[C@H]1[C@H]2[C@H](O)CCCN2C[C@H]1O, the Potency is reported as “inactive”.
For C[N+]1(C)C2CCC1CC(OC(=O)c1c[nH]c3ccccc13)C2 (configuration not stated), the Potency was “inactive”.
For Clc1ccc(Cl)cc1, the Potency was “inactive”.
CC(C)(O)C1C2OC(=O)C1C1(O)CC3OC34C(=O)OC2C14C (configuration not stated) was tested, and the Potency was “inactive”.
In the case of O=[N+]([O-])C(Br)(CO)CO, the Potency is reported as “inactive”.
In the case of CC(C)Nc1ccc(Nc2ccccc2)cc1, the Potency is reported as 8.49 µM (active).
With FC(F)OC(F)(F)C(F)Cl (configuration not stated) the Potency was “inactive”.
For CC(=O)OO, the Potency was “inactive”.
In the case of CN1c2ccccc2C(NCCCCCCC(=O)O)c2ccc(Cl)cc2S1(=O)=O (configuration not stated), the Potency is reported as “inactive”.
CCCC(C)C1(CC)C(=O)NC(=O)NC1=O (configuration not stated) was tested, and the Potency was “inactive”.
With C=CCN1CCC23c4c5ccc(O)c4O[C@H]2C(=O)CC[C@@]3(O)C1C5 (some centres not stated) the Potency was “inactive”.
For ClC(Cl)(Cl)Cl, the Potency was “inactive”.
With Oc1cc(Cl)c(Cl)cc1Cl the Potency was “inactive”.
O=CC=O was tested, and the Potency was “inactive”.
CCCC(C)(COC(N)=O)COC(=O)NC1CC1 (configuration not stated) was tested, and the Potency was “inactive”.
In the case of N#CN, the Potency is reported as “inactive”.
For O=C(CS(=O)C(c1ccccc1)c1ccccc1)NO (configuration not stated), the Potency was “inactive”.
In the case of ClC1C(Cl)C(Cl)C(Cl)C(Cl)C1Cl (configuration not stated), the Potency is reported as “inactive”.
O=Cc1ccco1 was tested, and the Potency was “inactive”.
In the case of O=S(=O)(O)c1cc(O)ccc1O, the Potency is reported as “inactive”.
In the case of CCCCNCC(O)c1ccc(O)cc1 (configuration not stated), the Potency is reported as “inactive”.
O=C1CCCCC1CN1CCCCC1 (configuration not stated) was tested, and the Potency was “inactive”.

Each compound was assayed on CP268 in the same assay as above. Details: P. falciparum in erythrocytes, SYBR Green DNA, 72 h; series mostly up to 28.7 µM.
Procedure, shortened: as §1
For CC(=O)O[C@H]1CC[C@H]2[C@@H]3CCC4=CC(=O)CCC4=C3C=C[C@]12C, the Potency was “inactive”.
In the case of CC[N+](C)(CC)CCOC(=O)C(O)(c1ccccc1)c1ccccc1, the Potency is reported as “inactive”.
O=C1C2CC=CCC2C(=O)N1SC(Cl)(Cl)Cl (configuration not stated) was tested, and the Potency was “inactive”.
For [O]=[Cd], the Potency was “inactive”.
[O]=[Cr](=[O])([OH])[O][Cr](=[O])(=[O])[OH] was tested, and the Potency was “inactive”.
For ClC=C(Cl)Cl, the Potency was “inactive”.
For CCC(C)(S(=O)(=O)CC)S(=O)(=O)CC, the Potency was “inactive”.
C[CH2][Hg][S]c1ccccc1C(=O)O was tested, and the Potency was 3.79 µM (active).
C[C@]12CCC(=O)C[C@@H]1CC[C@@H]1[C@@H]2CC[C@]2(C)[C@@H](O)CC[C@@H]12 was tested, and the Potency was “inactive”.
CNC(C)C(O)c1ccc(O)cc1 (configuration not stated) was tested, and the Potency was “inactive”.
With ClCC1CO1 (configuration not stated) the Potency was “inactive”.
With CCNC(C)Cc1cccc(C(F)(F)F)c1 (configuration not stated) the Potency was “inactive”.
For CN1C2CCC1CC(OC(c1ccccc1)c1ccc(Cl)cc1)C2 (configuration not stated), the Potency was 9.53 µM (active).
For COC([CH2][Hg])CNC(=O)c1ccccc1OCC(=O)O (configuration not stated), the Potency was “inactive”.
In the case of CCON=O, the Potency is reported as “inactive”.
In the case of Clc1ccccc1Cl, the Potency is reported as “inactive”.
With CCC(N)Cc1c[nH]c2ccccc12 (configuration not stated) the Potency was “inactive”.
With O[C@H]1[C@H]2[C@H](O)CCCN2C[C@H]1O the Potency was “inactive”.
With C[N+]1(C)C2CCC1CC(OC(=O)c1c[nH]c3ccccc13)C2 (configuration not stated) the Potency was “inactive”.
In the case of Clc1ccc(Cl)cc1, the Potency is reported as “inactive”.
With CC(C)(O)C1C2OC(=O)C1C1(O)CC3OC34C(=O)OC2C14C (configuration not stated) the Potency was “inactive”.
In the case of O=[N+]([O-])C(Br)(CO)CO, the Potency is reported as “inactive”.
In the case of CC(C)Nc1ccc(Nc2ccccc2)cc1, the Potency is reported as 10.7 µM (active).
FC(F)OC(F)(F)C(F)Cl (configuration not stated) was tested, and the Potency was “inactive”.
In the case of CC(=O)OO, the Potency is reported as “inactive”.
For CN1c2ccccc2C(NCCCCCCC(=O)O)c2ccc(Cl)cc2S1(=O)=O (configuration not stated), the Potency was “inactive”.
In the case of CCCC(C)C1(CC)C(=O)NC(=O)NC1=O (configuration not stated), the Potency is reported as “inactive”.
With C=CCN1CCC23c4c5ccc(O)c4O[C@H]2C(=O)CC[C@@]3(O)C1C5 (some centres not stated) the Potency was “inactive”.
For ClC(Cl)(Cl)Cl, the Potency was “inactive”.
Oc1cc(Cl)c(Cl)cc1Cl was tested, and the Potency was “inactive”.
For O=CC=O, the Potency was “inactive”.
In the case of CCCC(C)(COC(N)=O)COC(=O)NC1CC1 (configuration not stated), the Potency is reported as “inactive”.
For N#CN, the Potency was “inactive”.
With O=C(CS(=O)C(c1ccccc1)c1ccccc1)NO (configuration not stated) the Potency was “inactive”.
With ClC1C(Cl)C(Cl)C(Cl)C(Cl)C1Cl (configuration not stated) the Potency was “inactive”.
In the case of O=Cc1ccco1, the Potency is reported as “inactive”.
In the case of O=S(=O)(O)c1cc(O)ccc1O, the Potency is reported as “inactive”.
In the case of CCCCNCC(O)c1ccc(O)cc1 (configuration not stated), the Potency is reported as “inactive”.
O=C1CCCCC1CN1CCCCC1 (configuration not stated) was tested, and the Potency was “inactive”.

The compounds below were run on CP269 in the same assay as above. Details: P. falciparum in erythrocytes, SYBR Green DNA, 72 h; series mostly up to 28.7 µM.
Procedure, shortened: as §1
In the case of CC(=O)O[C@H]1CC[C@H]2[C@@H]3CCC4=CC(=O)CCC4=C3C=C[C@]12C, the Potency is reported as “inactive”.
With CC[N+](C)(CC)CCOC(=O)C(O)(c1ccccc1)c1ccccc1 the Potency was “inactive”.
With O=C1C2CC=CCC2C(=O)N1SC(Cl)(Cl)Cl (configuration not stated) the Potency was “inactive”.
For [O]=[Cd], the Potency was “inactive”.
With [O]=[Cr](=[O])([OH])[O][Cr](=[O])(=[O])[OH] the Potency was “inactive”.
In the case of ClC=C(Cl)Cl, the Potency is reported as “inactive”.
CCC(C)(S(=O)(=O)CC)S(=O)(=O)CC was tested, and the Potency was “inactive”.
C[CH2][Hg][S]c1ccccc1C(=O)O was tested, and the Potency was 1.69 µM (active).
In the case of C[C@]12CCC(=O)C[C@@H]1CC[C@@H]1[C@@H]2CC[C@]2(C)[C@@H](O)CC[C@@H]12, the Potency is reported as “inactive”.
For CNC(C)C(O)c1ccc(O)cc1 (configuration not stated), the Potency was “inactive”.
With ClCC1CO1 (configuration not stated) the Potency was “inactive”.
With CCNC(C)Cc1cccc(C(F)(F)F)c1 (configuration not stated) the Potency was “inactive”.
With CN1C2CCC1CC(OC(c1ccccc1)c1ccc(Cl)cc1)C2 (configuration not stated) the Potency was 9.53 µM (active).
COC([CH2][Hg])CNC(=O)c1ccccc1OCC(=O)O (configuration not stated) was tested, and the Potency was “inactive”.
With CCON=O the Potency was “inactive”.
With Clc1ccccc1Cl the Potency was “inactive”.
In the case of CCC(N)Cc1c[nH]c2ccccc12 (configuration not stated), the Potency is reported as “inactive”.
O[C@H]1[C@H]2[C@H](O)CCCN2C[C@H]1O was tested, and the Potency was “inactive”.
For C[N+]1(C)C2CCC1CC(OC(=O)c1c[nH]c3ccccc13)C2 (configuration not stated), the Potency was “inactive”.
With Clc1ccc(Cl)cc1 the Potency was “inactive”.
With CC(C)(O)C1C2OC(=O)C1C1(O)CC3OC34C(=O)OC2C14C (configuration not stated) the Potency was “inactive”.
For O=[N+]([O-])C(Br)(CO)CO, the Potency was “inactive”.
CC(C)Nc1ccc(Nc2ccccc2)cc1 was tested, and the Potency was 6.75 µM (active).
For FC(F)OC(F)(F)C(F)Cl (configuration not stated), the Potency was “inactive”.
In the case of CC(=O)OO, the Potency is reported as “inactive”.
For CN1c2ccccc2C(NCCCCCCC(=O)O)c2ccc(Cl)cc2S1(=O)=O (configuration not stated), the Potency was “inactive”.
For CCCC(C)C1(CC)C(=O)NC(=O)NC1=O (configuration not stated), the Potency was “inactive”.
C=CCN1CCC23c4c5ccc(O)c4O[C@H]2C(=O)CC[C@@]3(O)C1C5 (some centres not stated) was tested, and the Potency was “inactive”.
ClC(Cl)(Cl)Cl was tested, and the Potency was “inactive”.
Oc1cc(Cl)c(Cl)cc1Cl was tested, and the Potency was “inactive”.
For O=CC=O, the Potency was “inactive”.
For CCCC(C)(COC(N)=O)COC(=O)NC1CC1 (configuration not stated), the Potency was “inactive”.
N#CN was tested, and the Potency was “inactive”.
O=C(CS(=O)C(c1ccccc1)c1ccccc1)NO (configuration not stated) was tested, and the Potency was “inactive”.
For ClC1C(Cl)C(Cl)C(Cl)C(Cl)C1Cl (configuration not stated), the Potency was “inactive”.
In the case of O=Cc1ccco1, the Potency is reported as “inactive”.
For O=S(=O)(O)c1cc(O)ccc1O, the Potency was “inactive”.
CCCCNCC(O)c1ccc(O)cc1 (configuration not stated) was tested, and the Potency was “inactive”.
With O=C1CCCCC1CN1CCCCC1 (configuration not stated) the Potency was “inactive”.
